Laboratory results taken from PubChem BioAssay (Tox21).
Several values for one entry are separate records, joined by “and”; a condition that tells them apart may be missing. Equal entries are not always repeated. Inconclusive results are not listed. Where a call stands in place of a potency, no number is given. Activity calls are given as the source filed them. Unless noted, calls follow the shape of the full dose curve.

Tests used:
[1] = Nuclear factor erythroid 2-related factor 2/antioxidant responsive element (Nrf2/ARE) small molecule agonists: qHTS cell viability counter screen in human keratinocytes (AID 1919968; active = well fitted curve in the direction sought with a large enough effect in the repeat runs; an effect the other way counts as inactive or inconclusive; also: nearly all actives have a fitted effect of over 55% in size)
Procedure, shortened: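 Measured as CellTiter-Fluor fluorescence, this readout tracks cytotoxicity in the same wells as the ARE-luciferase screen. HaCaT reporter cells (1,500/well) received compounds after a 5 h pre-incubation and were exposed for 23 h.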

[2] = target: Gonadotropin-releasing hormone receptor (Homo sapiens) (UniProt P30968); test: Human gonadotropin-releasing hormone receptor (GnRHR) small molecule agonists, calcium flux assay in GnRHR-HEK293 cells (AID 1920063); also: nearly all actives have a fitted effect of over 35% in size
Gonadotropin-releasing hormone receptor (Homo sapiens), sequence (P30968 whole entry, looked up): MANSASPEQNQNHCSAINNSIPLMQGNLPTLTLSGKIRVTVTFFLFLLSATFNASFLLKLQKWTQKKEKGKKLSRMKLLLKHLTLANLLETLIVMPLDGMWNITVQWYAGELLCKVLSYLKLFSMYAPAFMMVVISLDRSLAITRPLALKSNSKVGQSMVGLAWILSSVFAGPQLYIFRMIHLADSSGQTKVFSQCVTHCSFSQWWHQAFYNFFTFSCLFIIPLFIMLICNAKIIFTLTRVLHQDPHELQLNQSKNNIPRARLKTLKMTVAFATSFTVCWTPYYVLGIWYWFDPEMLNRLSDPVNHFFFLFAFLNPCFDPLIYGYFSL
Procedure, shortened: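 Fluorescence kinetics (480 nm excitation, 540 nm emission; 3 min, 1 s steps) report calcium mobilisation in human GnRHR-HEK293 cells in agonist mode. Dye incubation: 1 h, 37 C.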

[3] = target: KiSS-1 receptor (Homo sapiens) (UniProt Q969F8); test: Human kisspeptin (KISS1R) small molecule agonists, calcium flux assay in KISS1R-HEK293 cells (AID 1920064; active = well fitted curve in the direction sought with a large enough effect in the repeat runs; an effect the other way counts as inactive or inconclusive)
KiSS-1 receptor (Homo sapiens), sequence (Q969F8 whole entry, looked up): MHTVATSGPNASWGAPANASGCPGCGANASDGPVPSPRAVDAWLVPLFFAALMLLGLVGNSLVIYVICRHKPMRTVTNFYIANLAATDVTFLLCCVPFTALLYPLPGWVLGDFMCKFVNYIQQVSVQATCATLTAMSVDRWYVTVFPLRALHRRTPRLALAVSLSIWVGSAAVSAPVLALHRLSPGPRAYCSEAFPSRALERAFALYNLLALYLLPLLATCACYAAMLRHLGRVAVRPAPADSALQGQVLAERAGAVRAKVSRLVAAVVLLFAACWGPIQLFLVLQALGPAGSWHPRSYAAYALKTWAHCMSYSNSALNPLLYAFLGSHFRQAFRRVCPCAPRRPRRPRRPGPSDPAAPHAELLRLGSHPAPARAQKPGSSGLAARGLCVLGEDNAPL
Procedure, shortened: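 Measures KISS1R agonism through calcium-sensitive dye fluorescence in stably transfected HEK293 cells, read for 3 min after pin-tool compound delivery; 15-point titrations in triplicate.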

[4] = G protein-coupled receptor (GPCR) small molecule agonists, calcium flux assay: HEK293 wild type cell line counter screen (AID 1920065)
Procedure, shortened: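 Readout: fluorescence at 480 nm excitation/540 nm emission, sampled at 1 s intervals for 3 min. Cells had been cultured 18 h, then dye-loaded 1 h at 37 C before compound or ATP addition.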

[5] = p53 small molecule agonists, cell-based qHTS assay with human liver microsomes (AID 1963577);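 also: p53 response element beta-lactamase reporter cells with liver microsomes plus NADPH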
Procedure, shortened: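 In this qHTS, p53 response-element beta-lactamase cells receive test compound together with a microsome/NADPH activating system (0.5 mg/mL final each) and are incubated 16 h at 37 C before LiveBLAzer fluorescence detection.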

[6] = p53 small molecule agonists, cell-based qHTS assay with rat liver microsomes (AID 1963578)
Procedure, shortened: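 Agonist mode in p53RE-bla reporter cells, with compounds co-incubated 16 h at 37 C alongside 0.5 mg/mL rat liver microsomes and 0.5 mg/mL NADPH (final), followed by a 2 h LiveBLAzer detection step.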

[7] = p53 small molecule agonists, cell-based qHTS assay with human liver microsomes: qHTS cell viability counter screen (AID 1963579); also: nearly all actives have a fitted effect of over 45% in size
Procedure, shortened: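 Metabolically activated exposure: compounds, human liver microsomes and NADPH (0.5 mg/mL final apiece) were added to p53RE-bla cells seeded 5 h earlier, left 16 h at 37 C, and then assessed for viability by CellTiter-Glo luminescence.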

[8] = p53 small molecule agonists, cell-based qHTS assay with rat liver microsomes: qHTS cell viability counter screen (AID 1963580); also: nearly all actives have a fitted effect of over 45% in size
Procedure, shortened: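 In HCT-116 cells carrying a p53 response element-bla reporter, compounds were metabolically activated in situ by rat liver microsomes with NADPH over 16 h. Cell ATP content then served as the cytotoxicity measure.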

[9] = p53 small molecule agonists, cell-based qHTS assay: qHTS cell viability counter screen (AID 1963581); also: nearly all actives have a fitted effect of over 45% in size
Procedure, shortened: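 In the same plates used for the p53 bla reporter, HCT-116 cells given compounds for 16 h at 37 C received CellTiter-Glo; luminescence was recorded 30 min later at room temperature.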

[10] = p53 small molecule agonists, cell-based qHTS assay (AID 1963582; active = well fitted activation curve with a large enough effect in the signal ratio in the repeat runs, not every such curve was filed as active; the % refers to the signal ratio)
Procedure, shortened: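 Compounds are pin-transferred in DMSO onto p53RE-bla cells and incubated 16 h at 37 C. The B/G FRET beta-lactamase substrate is then applied for 2 h at RT and fluorescence recorded.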

[11] = target: 5-hydroxytryptamine receptor 2A (Homo sapiens) (UniProt P28223); test: 5-hydroxytryptamine receptor 2A (HTR2A) small molecule antagonists, cell-based qHTS assay (AID 1963586); also: nearly all actives have a fitted effect of over 45% in size; also: potency is read from the fitted curve at half-maximal effect
5-hydroxytryptamine receptor 2A (Homo sapiens), sequence (P28223 whole entry, looked up): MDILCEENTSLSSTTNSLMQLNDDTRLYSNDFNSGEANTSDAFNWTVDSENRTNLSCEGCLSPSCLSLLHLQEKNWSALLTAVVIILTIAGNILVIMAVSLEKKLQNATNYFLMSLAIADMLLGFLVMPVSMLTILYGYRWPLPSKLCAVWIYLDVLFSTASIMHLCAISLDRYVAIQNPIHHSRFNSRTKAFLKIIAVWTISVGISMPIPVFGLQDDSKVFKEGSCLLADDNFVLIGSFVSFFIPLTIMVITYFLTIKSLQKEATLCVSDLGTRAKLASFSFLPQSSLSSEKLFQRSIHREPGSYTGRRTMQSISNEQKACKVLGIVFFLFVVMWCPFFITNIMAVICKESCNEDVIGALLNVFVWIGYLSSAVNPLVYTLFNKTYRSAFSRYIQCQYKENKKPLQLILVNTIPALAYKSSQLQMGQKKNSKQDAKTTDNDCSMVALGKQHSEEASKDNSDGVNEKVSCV
Procedure, shortened: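 Antagonist-mode intracellular calcium assay: DOI (4 nM) added after 5 min compound pre-incubation at room temperature to dye-loaded HTR2A-CHO cells. Fluorescence followed for 3 min, sampled every second.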

[12] = target: 5-hydroxytryptamine receptor 2A (Homo sapiens) (UniProt P28223); test: 5-hydroxytryptamine receptor 2A (HTR2A) small molecule agonists, cell-based qHTS assay (AID 1963587); also: nearly all actives have a fitted effect of over 30% in size
Procedure, shortened: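 HTR2A-CHO cells, plated 18 h at 37 C/5% CO2, dye-loaded 1 h at 37 C; compounds in DMSO added by pin tool (agonist mode). Intracellular calcium flux read as kinetic fluorescence on FDSS over 2 min at 1 s intervals.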

[13] = target: Muscarinic acetylcholine receptor M1 (Homo sapiens) (UniProt P11229); test: Cholinergic receptor muscarinic 1 (CHRM1) small molecule antagonists, cell-based qHTS assay (AID 1963588); also: nearly all actives have a fitted effect of over 40% in size
Muscarinic acetylcholine receptor M1 (Homo sapiens), sequence (P11229 whole entry, looked up): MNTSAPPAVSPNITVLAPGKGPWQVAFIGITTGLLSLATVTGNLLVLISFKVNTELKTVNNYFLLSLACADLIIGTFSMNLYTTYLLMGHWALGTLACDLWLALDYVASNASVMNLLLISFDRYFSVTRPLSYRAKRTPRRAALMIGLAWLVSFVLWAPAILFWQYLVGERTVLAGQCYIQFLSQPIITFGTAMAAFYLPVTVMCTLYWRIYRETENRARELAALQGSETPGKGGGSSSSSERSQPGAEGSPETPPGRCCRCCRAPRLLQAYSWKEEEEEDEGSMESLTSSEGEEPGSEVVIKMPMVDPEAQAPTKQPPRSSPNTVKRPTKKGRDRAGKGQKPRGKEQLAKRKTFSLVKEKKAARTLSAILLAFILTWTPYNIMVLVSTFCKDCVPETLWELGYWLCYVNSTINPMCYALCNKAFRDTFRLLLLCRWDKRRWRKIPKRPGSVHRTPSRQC
Procedure, shortened: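 CHRM1-CHO calcium-flux assay, antagonist mode. Cells were seeded 18 h, dye-loaded 1 h at 37 C and given compound for 5 min at RT, then acetylcholine was added at 50nM. FDSS fluorescence was read 3 min; 15 concentrations, three runs.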

[14] = target: Muscarinic acetylcholine receptor M1 (Homo sapiens) (UniProt P11229); test: Cholinergic receptor muscarinic 1 (CHRM1) small molecule agonists, cell-based qHTS assay (AID 1963589); also: nearly all actives have a fitted effect of over 35% in size
Procedure, shortened: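 Each compound was tested at 15 concentrations across three independent runs on dye-loaded CHO cells stably expressing human CHRM1, reading intracellular calcium fluorescence kinetically at 1 sec intervals.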

[15] = cAMP Responsive Elements (CRE) small molecule agonists, cell-based qHTS assay (AID 1963590)
Procedure, shortened: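 Cell line: CRE-bla HEK 293T; medium DMEM/10% dialyzed FBS/0.1 mM NEAA/1 mM pyruvate/25 mM HEPES; 3 h compound exposure; beta-lactamase FRET readout after 2 h substrate loading at RT.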

[16] = cAMP Responsive Elements (CRE) small molecule antagonists, cell-based qHTS assay (AID 1963591; active = well fitted inhibition curve with a large enough effect in the signal ratio in the repeat runs, not every such curve was filed as active; the % refers to the signal ratio)
Procedure, shortened: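 Inhibition of NKH477-driven (0.25 uM final) CRE-beta-lactamase signal in HEK293T cells, 3 h compound exposure at 37 °C, detected by FRET substrate fluorescence.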

[17] = target: Beta-2 adrenergic receptor (Homo sapiens) (UniProt P07550); test: Adrenergic beta2 receptor (ADRB2) small molecule antagonists, cell-based qHTS assay (AID 1963592); also: series mostly up to about 92 µM; nearly all actives have a fitted effect of over 50% in size
Beta-2 adrenergic receptor (Homo sapiens), sequence (P07550 whole entry, looked up): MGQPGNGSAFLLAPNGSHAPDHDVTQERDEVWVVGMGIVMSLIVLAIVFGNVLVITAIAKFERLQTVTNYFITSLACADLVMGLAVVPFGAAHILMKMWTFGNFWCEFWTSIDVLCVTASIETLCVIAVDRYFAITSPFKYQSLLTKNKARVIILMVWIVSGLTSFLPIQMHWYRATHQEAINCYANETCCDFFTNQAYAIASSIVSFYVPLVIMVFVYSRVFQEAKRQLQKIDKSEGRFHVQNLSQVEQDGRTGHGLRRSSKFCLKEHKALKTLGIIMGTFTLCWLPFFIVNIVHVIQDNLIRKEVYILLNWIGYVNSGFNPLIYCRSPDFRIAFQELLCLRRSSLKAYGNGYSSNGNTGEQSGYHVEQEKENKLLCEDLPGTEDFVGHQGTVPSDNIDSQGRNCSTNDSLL
Procedure, shortened: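 Cells (CHO, stable ADRB2 overexpression) incubated 18-20hr at 37C; compounds added from DMSO; agonist mix (1nM isoproterenol, 100uM IBMX, 25uM Ro-20-1724) added; 0.5hr RT; d2-cAMP and anti-cAMP-cryptate added; 1hr RT; 665/615 nm read.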

[18] = target: D(2) dopamine receptor (Homo sapiens) (UniProt P14416); test: Dopamine D2 receptor (DRD2) small molecule agonists, cell-based qHTS assay (AID 1963594); also: nearly all actives have a fitted effect of over 35% in size
D(2) dopamine receptor (Homo sapiens), sequence (P14416 whole entry, looked up): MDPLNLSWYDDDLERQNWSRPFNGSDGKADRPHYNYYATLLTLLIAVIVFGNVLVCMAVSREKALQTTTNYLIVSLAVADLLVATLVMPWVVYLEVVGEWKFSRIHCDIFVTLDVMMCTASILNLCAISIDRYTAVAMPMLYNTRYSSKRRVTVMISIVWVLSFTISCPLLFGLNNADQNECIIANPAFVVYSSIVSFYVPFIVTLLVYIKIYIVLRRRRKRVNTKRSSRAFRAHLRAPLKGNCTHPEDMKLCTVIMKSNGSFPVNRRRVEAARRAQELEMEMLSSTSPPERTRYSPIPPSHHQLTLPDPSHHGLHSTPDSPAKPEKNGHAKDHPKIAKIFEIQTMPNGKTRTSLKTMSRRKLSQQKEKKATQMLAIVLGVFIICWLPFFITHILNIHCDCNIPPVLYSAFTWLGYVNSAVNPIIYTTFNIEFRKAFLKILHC
Procedure, shortened: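 HEK293 cells stably expressing DRD2 were cultured 24 h at 37 C, then given Ro20-1724 (0.1 mM final) and compounds for 10 min at room temperature. NKH477 (200nM) was then added for 30 min. cAMP was read by HTRF.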

[19] = target: D(2) dopamine receptor (Homo sapiens) (UniProt P14416); test: Dopamine D2 receptor (DRD2) small molecule antagonists, cell-based qHTS assay (AID 1963595; active = well fitted inhibition curve with a large enough effect in the signal ratio in the repeat runs, with a control signal flat; the % refers to the signal ratio)
Procedure, shortened: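 Antagonism was scored as restored cAMP in HEK293-DRD2 cells. These cells were stimulated with 200 nM NKH477 and 12 nM quinpirole for 30 min at room temperature, in the presence of 0.1 mM Ro20-1724.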

Row | Compound | Potency [1] | Potency [2] | Potency [3] | Potency [4] | Potency [5] | Potency [6] | Potency [7] | Potency [8] | Potency [9] | Potency [10] | Potency [11] | Potency [12] | Potency [13] | Potency [14] | Potency [15] | Potency [16] | Potency [17] | Potency [18] | Potency [19]
1 | CCCCCc1cccc(=O)o1 | inactive | inactive | inactive | inactive | inactive | inactive | inactive | inactive | inactive | inactive | inactive | inactive | inactive | inactive | inactive | inactive | inactive | inactive | inactive
2 | CC1OC1C1CCC2(C)OC2C1 (stereo unspecified) | inactive | inactive | inactive | inactive | inactive | inactive | inactive | inactive | inactive | inactive | inactive | inactive | inactive | inactive | inactive | inactive | inactive | inactive | inactive
3 | O=C(Oc1ccccc1)c1ccc(O)cc1 | inactive | inactive | inactive | inactive | inactive | inactive | inactive | inactive | inactive | inactive | 26.7 µM (active) and 13.3 µM (active) | inactive | inactive | inactive | inactive | inactive | inactive | inactive | inactive
4 | CC(=O)c1sc(C)nc1C | inactive | inactive | inactive | inactive | inactive | inactive | inactive | inactive | inactive | inactive | inactive | inactive | inactive | inactive | inactive | inactive | inactive | inactive | inactive
5 | COc1ccccc1/C=C/C=O | inactive | inactive | inactive | inactive | inactive | inactive | inactive | inactive | inactive | inactive | inactive | inactive | inactive | inactive | inactive | inactive | inactive | inactive | 
6 | O=C(O[C@@H]1Cc2c(O)cc(O)cc2O[C@@H]1c1cc(O)c(O)c(O)c1)c1cc(O)c(O)c(O)c1 | inactive | inactive | inactive | inactive | inactive | inactive | inactive | inactive | inactive | inactive | inactive | inactive | inactive | inactive | inactive | inactive | inactive | inactive | 
7 | CC(C)(C)C(=O)C1C(=O)c2ccccc2C1=O | inactive | inactive | inactive | inactive | inactive | inactive | inactive | inactive | inactive | inactive | inactive | inactive | inactive | inactive | inactive | inactive | inactive | inactive | inactive
